± gives the standard deviation. In all, about 3,700 sequences were measured (“pre-steady-state target cleavage rate”: median about 0.02, highest 2% from about 0.23 on). The full list was thinned out, with the highest values kept by preference.
system: MILI (PIWIL2) piRISC loaded with Kctd7 piRNA (26 nt); assay: pre-steady-state target cleavage rate (min^-1); MIWI and MILI are mouse PIWI proteins and EfPiwi is from a freshwater sponge; tags in brackets are library labels; higher = faster piRNA-guided slicing of the target; conditions: guide: Kctd7 piRNA 5'p-UGUUAAUCUCUCAGAGAAGGUGACAG; auxiliary factor: 500 nM mouse GTSF1
Experimental: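 Cleave-'n-Seq: a library of target RNAs (target site embedded in constant flanks, ACAGCATTCCGCGTTAGTGATATCCG... 5' flank; DNA-blocked outside the site) at 0.1 nM was incubated with 1 nM active mouse MILI or MIWI piRISC (synthetic 5'-monophosphorylated piRNA guide) with or without 500 nM mouse GTSF1 at 33 °C for 1 min to 16 h. Uncleaved targets were sequenced and normalised to non-target controls, and the pooled three trials were fitted to a burst-and-steady-state model to give the pre-steady-state cleavage rate (min^-1; k3 is constrained to at most 1e-4). Sequence is the target site only; target names encode pairing extent (gX:gY) and contiguous / 1-mismatch / 2-mismatch / bulge geometry. Fits with R² ≤ 0 are excluded.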

Sequence	pre-steady-state target cleavage rate
UAGUGACAGUGCUUCUCCGAGAGAUUAACA	0.0082 ± 0.0034
UAGUGAGUCACCUUCUCUGAGAGAUUAAACA	0.33 ± 0.049
UAGUCAGUCACCUUCUCUGAGAGAUUAAGA	0.135 ± 0.024
UAGUGACAGACCUUCUCUGAGAGGUUAACA	0.221 ± 0.058
UAGUGUGUCACCUUCUCGAGAGAUUAACA	0.0644 ± 0.013
UAGUGACAGUGCUUCUCUGAGAAAUUAACA	0.00916 ± 0.0047
UAGUGACUCACCUUCUGUGAGAGUUUAACA	0.0308 ± 0.01
UAGUGACAGUCCUUCUCUGAGGAGAUUAACA	0.00431 ± 0.0026
UAGUCUGUCUCCUUCUCUGAGAGAUUAUGA	0.0111 ± 0.0041
UAGUGUGUCACCUUCUCUGAGAGAAUUAACA	0.277 ± 0.048
UAGUGUGUCACCUUUUCUGAGAGAUUAACA	0.249 ± 0.02
UAGUGAGUCACCUUCUCUGAGAGAAAAACA	0.0915 ± 0.023
UAGUGAGUCACCUUCUCUGAGAGUAAAACA	0.14 ± 0.045
UAGUCUGUCACCCUCUCUGAGAGAUUAACA	0.238 ± 0.018
UAGUCUGUCACCUUCUCUGAGAGAUUACACA	0.153 ± 0.022
UAGUGUGUCACCUUCUCUGAGAGAUUACA	0.122 ± 0.036
UAGUGAGUACACCUUCUCUGAGAGAUUAACA	0.237 ± 0.019
UAGUCUGUCACCUUCUCUGAGAGAGUAACA	0.245 ± 0.033
UAGUGACACAGCUUCUCUGUGAGAUUAACA	0.0271 ± 0.0057
UAGUGACUCACCUUCUCUGAGAGAUUCACA	0.314 ± 0.091
UAGUAUGUCACCUUCUCUGAGAGAUUAACA	0.211 ± 0.019
UAGUCUGUCACCUUCUCUGAGAGAUUAAAA	0.12 ± 0.031
UAGUGAGUCACCUUCUCUGAAGAGAUUAACA	0.0119 ± 0.0044
UAGUGACAGACCGUCUCUGAGAGAUUAACA	0.0355 ± 0.0065
UAGUGUGUCACCUUCUCUGAGAAAUUAACA	0.112 ± 0.019

Sequence	pre-steady-state target cleavage rate
UAGUGAGUCACCUUCUCUGAGAGUUUUACA	0.257 ± 0.078
UAGUGUGUCACCUUCUCAGAGACAUUAACA	0.117 ± 0.025
UAGUGAGUCACCUGCUCUGAGAGAUUAACA	0.169 ± 0.018
UAGUCUGUCACCUUCUCUGAGAGAUAACA	0.0928 ± 0.025
UAGUGACUCACCUUCUCUGAGAGCUUAACA	0.156 ± 0.022
UAGUGACUCACCUUCUCUGAGAGAUUAAAA	0.0677 ± 0.02
UAGUGACUCACCUUCUCUGAGAGUUUAACA	0.118 ± 0.028
UAGUCUGUCACCUUCUCUGAGAGUAUAACA	0.122 ± 0.022
UAGUGUGUCACCAUCUCUGAGAGAUUUACA	0.158 ± 0.033
UAGUGUGUCACCUUCUGUGAGAGUUUAACA	0.0964 ± 0.027
UAGUGAGUCACCUUCUCUGAGAGAUUAAUA	0.217 ± 0.03
UAGUGACACACCUUCUCUGAUGAGAUUAACA	0.00949 ± 0.0043
UAGUGAGUCACCUUCUCUCAGAGUUUAACA	0.0248 ± 0.0099
UAGUGAGUCACCUUCUCUGAGAGAUGUAACA	0.312 ± 0.047
UAGUGACACACCUUCUCUGAGAGAUUCAACA	0.244 ± 0.061
UAGUGUGACACCUUCUGUGAGAGAUUAACA	0.123 ± 0.015
UAGUGAGUCACCUUCUCAGAGAGAUUUACA	0.0954 ± 0.024
UAGUCUGUGACGUUCUCUGAGAGAUUAACA	0.147 ± 0.01
UAGUGUGUCACCUUCUCUCUGAGAUUAACA	0.0138 ± 0.004
UAGUCUGUCACCUUCUCUGAGAGAUUCACA	0.265 ± 0.059
UAGUGACAGACGCUUCUCUGAGAGAUUAACA	0.0399 ± 0.0079
UAGUGUGUCACCUUCUCUGAGAGAUUAACU [g2:g25:cont:t1U]	0.187 ± 0.015
UAGUCUGUCACCUUCUCUGAGAGUAUUAACA	0.173 ± 0.013
UAGUCUGUCACCUUCUCUGAGAGAUUAACA [g2:g26:cont:t1A]	0.22 ± 0.013
UAGUGUGUCACCUACUCUGAGACAUUAACA	0.0742 ± 0.019

Sequence	pre-steady-state target cleavage rate
UAGUGACAGUGGAAGAGAGAGAGAUUGAACA	< 0.0001
UAGUGUGUCACCUUCUCUGAGAGAUUAAACA	0.214 ± 0.029
UAGUGACUCACCUUCAGUGAGAGAUUAACA	0.0471 ± 0.0078
UAGUGAGUCACCUUCUCUGAGAGAUUUAACA	0.225 ± 0.04
UAGUCUGUCACCUUCUCUGAGAGAUUAAUCA	0.258 ± 0.041
UAGUGAGUCACCUUCUCUGAGAGAUUCAACA	0.279 ± 0.054
UAGUGAGUCACCUUCUCUGAGAGAUUAACA [g2:g24:cont:t1A]	0.25 ± 0.021
UAGUGACAGACCUACUCUGAGAGAUUUACA	0.0238 ± 0.0093
UAGUGACAGUGCUUCUCUGAGAGAUUAACC [g2:g19:cont:t1C]	0.0223 ± 0.0053
UAGUGAGUCACCUUCUCUGAGAGAUUAAAA	0.135 ± 0.037
UAGUGUGUCACCUUCUCUGAAAGAUUAACA	0.0569 ± 0.011
UAGUGAGUCACCUUCCUGAGAGAUUAACA	0.119 ± 0.038
UAGUGAGACACCUUCUCUGAGAGAUUAACA	0.185 ± 0.011
UAGUGACAGUCCUUCUCUGAGUCAUUAAGA	< 0.0001
UAGUGACACACCUUCUCUGAGAAAUUAACA	0.219 ± 0.035
UAGUGACACACCAACUCUGAGAGAUUAAGA	0.018 ± 0.0037
UAGUGUGCACCUUCUCUGAGAGAUUAACA	0.196 ± 0.024
UAGUCUCUCACCUUCUCUGAGAGAUAAACA	0.0206 ± 0.0076
UAGUGACAGUCAUUCUCUGAGAGAUUAACA	0.00865 ± 0.0029
UAGUGAGUCACCUUCUCUGCGAGAUUAACA	0.0952 ± 0.015
UAGUGUGUCACCUUCUCUGAGAAUUAACA	0.0848 ± 0.036
UAGUGAGUCACCUUCUUUGAGAGAUUAACA	0.334 ± 0.029
UAGUGAGUCACCUUCUCUGAGAGAUUACCA	0.251 ± 0.05
